# Screening results (PubChem)
# Hits are enriched below; roughly 3.4% of the tested compounds scored in any of these assays.
# PLC-beta3 inh: PLC-beta3 (human) inhibition, primary screen. Purified PLC-beta3, fluorogenic substrate, fluorescence. inhibition, % at 12.2 µM. AID 720704. 370,000 tested, 0.18% active; in the data active means inhibition above about 11%
# ADAM17 inh: inhibitors of human ADAM17; recombinant ADAM17, EDANS/DABCYL FRET peptide cleavage; 370,000 tested, 0.83% active; P78536; AID 720648; inhibition, % at 6.95 µM;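 active means inhibition above the mean of compounds lying between control limits plus 3 SD, set per campaign, cut at about 8.5% in these data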
# HGIII-sPLA2 inh: Inhibits HGIII-sPLA2 liposome hydrolysis, primary screen. Q9NZ20. QFRET BODIPY PC-A2 liposome hydrolysis, fluorescence. inhibition, % at 12.2 µM. 370,000 tested, 0.56% active;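 active means inhibition above mean plus 3 SD of compounds lying within the high and low control bounds, cut at about 19% in these data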
# ADAM10 inh: ADAM10 inhibition, QFRET primary screen; 370,000 tested, 0.62% active; recombinant ADAM10, EDANS/DABCYL FRET peptide cleavage, 3 h; AID 720582; inhibition, % at 7 µM; O14672;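 active means inhibition above a per-campaign cutoff equal to the mean of compounds falling between control-based bounds plus 3 SD, cut at about 20% in these data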
# KLK7 zymogen act: activates the human kallikrein-7 zymogen | 370,000 tested, 0.9% active | activation, % at 7 µM | purified proKLK7, EDANS-DABCYL substrate fluorescence; 100% is mature enzyme control, 0% vehicle | P49862 | AID 652039;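 active means activation above the mean of all tested compounds plus 3 SD, computed per campaign excluding outliers beyond control limits, cut at about 13% in these data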
# PLC-gamma1 inh: inhibitors of human phospholipase C gamma1; purified PLC-gamma1, fluorogenic substrate, fluorescence; P19174; inhibition, % at 12.2 µM; 370,000 tested, 0.84% active; in the data active means inhibition above about 9.5%
# ADAM10 ctr: counter-screen for ADAM17 exosite inhibitors: inhibitors of human ADAM10 | shares compounds with ADAM17 inh | recombinant ADAM10, EDANS/DABCYL FRET peptide cleavage, 3 h | 2,900 tested, 47% active | AID 743256 | inhibition, % at 6.95 µM;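 active means mean inhibition over the triplicate runs exceeds the activity threshold set in the earlier primary screen, cut at about 20% in these data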
# ADAM17 confirm: confirmation of inhibitors of human ADAM17; shares compounds with ADAM17 inh; recombinant ADAM17, EDANS/DABCYL QFRET peptide cleavage; inhibition, % at 6.95 µM; 2,900 tested, 65% active;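 active means mean inhibition across replicates above the hit cutoff set in the primary screen, cut at about 8.5% in these data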
# A number is an active result; . = inactive; / = no result shown.
SMILES,PLC-beta3 inh,ADAM17 inh,HGIII-sPLA2 inh,ADAM10 inh,KLK7 zymogen act,PLC-gamma1 inh,ADAM10 ctr,ADAM17 confirm
CCC(C(=O)NC1CCCC1)N(Cc1ccco1)C(=O)Cn1nnc(-c2ccc(C)cc2)n1 (configuration not stated),.,.,.,.,.,.,/,/
CC(=O)N1CCN(S(=O)(=O)c2ccc3c(c2)oc(=O)n3C)CC1,.,.,.,.,.,.,/,/
Cc1ccc(CC(=O)NCCCn2ccnc2)cc1,.,.,.,.,.,.,/,/
CCCNC(=O)Nc1ccc2c(c1)C(=O)N(C)[C@H]1CC[C@@H](CC(=O)OC)O[C@H]1CO2,.,.,.,.,.,.,/,/
O=C(N/C(=C/c1ccccc1)C(=O)N1CCCCC1)c1ccccc1,.,.,.,.,.,.,/,/
O=C(OCc1nc2scc(-c3ccccc3)c2c(=O)[nH]1)c1cc(Cl)ccc1[N+](=O)[O-],.,8.6,.,.,.,.,.,.
CC(=O)N1CCN(C2=NC(=O)N(c3ccc(Br)cc3)C(=O)C2)CC1,.,.,.,.,.,.,/,/
C[C@@H]1CN([C@H](C)CO)C(=O)c2cc(NC(=O)Cc3cn(C)c4ccccc34)ccc2O[C@H]1CN(C)C(=O)Nc1ccc2c(c1)OCO2,.,14,.,.,.,.,.,.
CC(=O)N(C)c1nnc(-c2cnccn2)s1,.,.,.,.,.,.,/,/
COC(=O)c1ccc(-n2c(C)cc(C(=O)CSc3ccc(NC(C)=O)cc3)c2C)cc1,.,9.0,.,.,.,.,21.6,16.5
CS(=O)(=O)N1CCc2cc(C(=O)Nc3ccc(Br)cc3)ccc21,.,9.0,.,.,.,.,.,.
CN(c1cccc(NC(=O)CN(c2cccc(Cl)c2)S(=O)(=O)c2ccc(Cl)cc2)c1)S(C)(=O)=O,.,11,.,.,.,.,31,16
O=C(Nc1ccc(S(=O)(=O)N2CCCCC2)cc1)c1ccc(CN2CCc3ccccc3C2)cc1,.,8.8,.,.,.,.,.,9.6
N=C1/C(=C/c2cccn2CCOc2ccccc2)C(=O)N=C2SC=C(c3ccccc3)N12,.,9.7,.,.,.,.,.,14
O=C(Nc1ccccc1)c1cccc(N2C(=O)C3C4C=CC(C4)C3C2=O)c1 (configuration not stated),.,.,.,.,.,.,/,/
Cc1cc(C)cc(-n2c(SCC(=O)NCc3ccco3)nc3ccccc3c2=O)c1,.,10,.,.,.,.,.,8.7
Cn1nc(C(C)(C)C)cc1C(=O)NCC1CCN(C(=O)C(=O)c2cc3ccccc3o2)CC1,.,.,.,.,.,.,/,/
O=C(CC1Sc2ccccc2NC1=O)OCC(=O)N1CCc2ccccc21 (configuration not stated),.,9.2,.,.,.,.,.,.
Cc1cccc(N2CCN(C(=O)c3ccc(CS(=O)Cc4ccc(Cl)cc4)o3)CC2)c1C (configuration not stated),.,11.1,.,.,.,.,.,11.8
COc1ccc(CNCC#Cc2ccccc2)cc1,.,.,.,.,.,.,/,/
O=C(Nc1ccc2c(c1)OCCO2)C1C(=O)Nc2ccccc2C(=O)N1C1CCCCC1 (configuration not stated),.,.,.,.,.,.,/,/
Cc1ccccc1NC(=O)OC1CCC12CCCCC2 (configuration not stated),.,.,.,.,.,.,/,/
Cn1c(C(O)c2ccc(Br)cc2)nc(Cl)c1Cl (configuration not stated),.,.,.,.,.,.,/,/
CC(C)(N[C@@H](Cc1c[nH]c2ccccc12)C(=O)NCCCc1ccccc1)C(=O)NCc1ccccc1,.,.,.,.,/,.,/,/
N#Cc1ccc(Cn2ccc3ccc(-c4ccc5ccn(C(=O)C6CCC6)c5c4)cc32)cc1,.,.,.,.,.,.,/,/
Cc1nnsc1NC(=O)OCc1ccc(Cl)cc1Cl,.,10,.,.,.,.,.,.
